# PubChem BioAssay AID743366 (National Center for Advancing Translational Sciences (NCATS), 2014)
# Assay: qHTS profiling of inhibitors of Plasmodium falciparum (HB3) proliferation (acoustic dispense)
# Settings: P. falciparum HB3 in erythrocytes, SYBR Green, 72 h; at 49.8 µM (top of the series) unless noted
# Excerpt: Plasmodium falciparum is a virulent malarial parasite that kills 1-2 million people worldwide each year. Transmitted by mosquitoes, the sporozoite form of the parasite enters the blood stream to infect hepatocytes, where they become merozoites that infect red blood cells (erythrocytes). Within erythrocytes, merozoites begin a […] cycle of growth and division, after which the parasite is released to infect new red blood cells. Gametocytes, which form within erythrocytes as well, circulate in the bloodstream and are ingested by the mosquito, thereby completing the life cycle. To profile malarial isolates for differential chemical responses and to identify inhibitors of malarial growth, an assay that measures P. falciparum growth and replication within erythrocytes was employed. This assay uses a DNA binding fluorescent dye (SYBR Green) to detect parasite DNA following cell lysis. Because mature erythrocytes lack DNA, only Plasmodium-derived DNA is detected.
# The SYBR Green viability assay was adapted from a method described previously (Plouffe et al., 2008). For screening 3 ul culture medium was dispensed into 1536 well black clear bottom plates (Aurora Biotechnologies) using a Multidrop Combi (Thermo Fisher Scientific Inc.), 23 nL of compounds in DMSO were added by an acoustic dispenser (EDC Biosystems), and 5 ul of erythrocytes infected with P. falciparum (0.3% parasitemia, 2.5% hematocrit final concentration) were added. The plates were incubated at 37 C in a humidified incubator in 5% CO2 for 72 h, and 2 ul lysis buffer (20 mM Tris HCl, 10 mM EDTA, 0.16% saponin, 1.6% triton X, 10X SYBR Green I supplied as 10,000X […] by Invitrogen) was added to each well. The plates were mixed for 25 sec with gentle shaking and incubated overnight at room temperature in the dark. The following morning, fluorescence intensity at 485(14) nm excitation and 535(25) nm emission wavelengths was measured on an EnVision (Perkin Elmer) plate reader. Plate reads were normalized relative to the control inhibitor (0.29 uM artemisinin) and vehicle (DMSO) wells present on each plate and then corrected by an algorithm using vehicle-only control plates at the beginning and end of the compound plate stack.
row,Structure (SMILES),"activity (normalised, proliferation)"
1,COC1=CC(C)=C[C@@H](C)[C@@H](O)[C@@H](C)CC(C)=CC=C[C@H](OC)[C@H]([C@@H](C)[C@@H](O)[C@H](C)[C@@]2(O)C[C@@H](O)[C@H](C)[C@@H](C(C)C)O2)OC1=O,0.863%
2,CO[C@H]1CCC(O[C@H]2C[C@H]([C@]3(C)CC[C@]4(C[C@H](O)[C@@H](C)[C@@H]([C@@H](C)C=C(C)C(=O)[C@H](C)C[C@H](C)C(=O)O)O4)O3)O[C@]3(O[C@@H]([C@H]4O[C@@](O)(CO)[C@H](C)C[C@H]4C)C[C@H]3C)[C@H]2C)O[C@H]1C (stereo partly specified),120%
3,C[C@H]1CCCC=CC2C[C@H](O)C[C@@H]2[C@H](O)C=CC(=O)O1 (stereo partly specified),-0.991%
4,CC(=O)Nc1nnc(S(N)(=O)=O)s1,89.5%
5,COC(=O)[C@@]1(OC)C[C@@H]2O[C@@]1(C)n1c3ccccc3c3c4c(c5c6ccccc6n2c5c31)C(=O)N(C)C4,-0.375% [at 16.5 µM]
6,CC1=C(O)C(=O)C=C2C1=CC=C1[C@@]2(C)CC[C@@]2(C)[C@@H]3C[C@](C)(C(=O)O)CC[C@]3(C)CC[C@]12C,7.07%
7,CC(=O)N(O)CCCP(=O)(O)O,2.97%
8,CN1C(=O)C[C@H](C(=O)N[C@@H](Cc2cnc[nH]2)C(=O)N2CCC[C@@H]2C(N)=O)NC1=O,72.5%
9,CC=C1C2C=C(C)CC1(N)c1ccc(=O)[nH]c1C2 (stereo unspecified),103%
10,O=C(C[C@@H]1NCCC[C@@H]1O)Cn1cnc2ccccc2c1=O,-0.592%
11,CC=C(C)C(=O)N[C@@H](c1ccccc1)[C@@H](O)C(=O)O[C@H]1C[C@@]2(O)[C@@H](OC(=O)c3ccccc3)[C@@H]3[C@]4(OC(C)=O)CO[C@@H]4C[C@H](O)[C@@]3(C)C(=O)[C@H](OC(C)=O)C(=C1C)C2(C)C,2.88%
12,CC(=Cc1csc(C)n1)[C@@H]1C[C@H]2O[C@@H]2CCC[C@H](C)[C@@H](O)[C@@H](C)C(=O)C(C)(C)[C@@H](O)CC(=O)O1,10.3%
13,O=c1[nH]c2ccc(Cl)cc2c(N[C@@H]2CN3CCC2CC3)c1-c1nc2ccccc2[nH]1,-0.29%
14,C[C@]12O[C@H](C[C@@]1(O)C(=O)O)n1c3ccccc3c3c4c(c5c6ccccc6n2c5c31)CNC4=O,8.93% [at 4.15 µM]
15,CC(C)(N)CNC(=O)CC1CCC2(CC1)OOC1(O2)C2CC3CC(C2)CC1C3 (stereo unspecified),-0.313%
16,C[C@@H]1C[C@@H]([C@H](O)CC2CC(=O)NC(=O)C2)C(=O)[C@@H](C)C1,0.071%
